Test results: the supplement of paper PMC3334620
Whole data set: some 33,000 sequences, median “E-score (-0.5 to 0.5)” near -0.0014, cut for the highest 2% near 0.25. The sample as a whole holds a higher share of the highest values than the screen did.

Target: T1, Cad1 (UniProt P24813)
T1 sequence: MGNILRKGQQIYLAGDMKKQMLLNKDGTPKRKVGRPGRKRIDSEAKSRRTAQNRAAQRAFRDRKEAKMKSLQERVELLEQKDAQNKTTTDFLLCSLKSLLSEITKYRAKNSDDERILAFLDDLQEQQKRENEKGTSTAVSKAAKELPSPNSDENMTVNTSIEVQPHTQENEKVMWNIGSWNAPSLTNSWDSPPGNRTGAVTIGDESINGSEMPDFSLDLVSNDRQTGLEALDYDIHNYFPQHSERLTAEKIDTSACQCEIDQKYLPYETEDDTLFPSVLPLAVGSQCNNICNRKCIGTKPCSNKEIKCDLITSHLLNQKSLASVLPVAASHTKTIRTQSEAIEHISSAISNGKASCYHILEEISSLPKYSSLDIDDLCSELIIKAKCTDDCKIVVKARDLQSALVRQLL
Experiment: PBM E-score (8-mer binding enrichment) (E-score (-0.5 to 0.5)); higher = stronger / more preferred TF binding
Conditions: protein concentration: 100 nM; construct: GST-full length
Method: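 Universal 'all 10-mer' protein binding microarrays (Agilent AMADID 015681) probed with GST-tagged S. cerevisiae TFs (full-length or DBD) made by in vitro transcription/translation (PURExpress), about 100-200 nM. Bound TF was detected with fluorescent anti-GST. Each ungapped 8-mer (which stands for itself and its reverse complement) is scored by the PBM enrichment score (E-score), a modified Wilcoxon-Mann-Whitney statistic from -0.5 to +0.5, computed with the Universal PBM Analysis Suite. Scale: above 0.35 generally sequence-specific binding.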

Row | Sequence | PBM E-score
1 | ATTGGCTC | 0.0265
2 | AATTAAGT | 0.181
3 | CTCAGGCA | 0.034
4 | AGTCGCGA | 0.285
5 | GGTAGTAC | -0.0112
6 | CCAGTGCC | -0.0306
7 | TAATAATA | 0.29
8 | ATGACAAC | 0.183
9 | CTATGATA | 0.0824
10 | CAGTAATA | 0.249
11 | AACAATAT | 0.338
12 | CGTTCTGA | -0.16
13 | ATTAATCC | 0.161
14 | ACAAATAT | 0.262
15 | GAATCGTA | 0.0597
16 | TACCCAGA | 0.109
17 | AATATTAC | 0.347
18 | AATATCCG | 0.265
19 | TGTAGTAA | 0.145
20 | TGTGACAA | 0.0395
21 | AGACGTCA | -0.096
22 | GCTTACTA | 0.426
23 | ACACCAAA | 0.254
24 | AACCCGTG | -0.317
25 | GACAAATA | 0.293

Row | Sequence | PBM E-score
26 | CATTACGA | 0.0111
27 | CGCCGGCG | 0.301
28 | ATGCGCAC | 0.14
29 | CGCACTAA | 0.155
30 | CAACAACA | 0.269
31 | ACCTTTAG | -0.142
32 | AATATTAA | 0.281
33 | GATTAAGA | 0.18
34 | GTTAGCAA | 0.0595
35 | ATATTCAA | 0.144
36 | CAATAATA | 0.208
37 | CTTAGTCC | -0.0572
38 | AAGACAAC | 0.336
39 | CAAGATTG | -0.0156
40 | ATAATCAT | 0.252
41 | GAACAAAC | 0.0779
42 | CCTTATAG | -0.219
43 | ACTACTGC | -0.0336
44 | CGCGCTTC | 0.0321
45 | ATGATGCA | 0.222
46 | AGCGCGAG | 0.0178
47 | ATGATATG | 0.29
48 | AGCGCTAC | -0.068
49 | CGACAGTC | -0.12
50 | ATTCCCTG | 0.117

Row | Sequence | PBM E-score
51 | CCAGATGA | -0.131
52 | CCTATTAA | -0.00224
53 | TGCCGCCA | 0.0461
54 | CAATTTAA | 0.156
55 | CAATCCTA | -0.015
56 | ATCTTACC | 0.0255
57 | CTGCTCAC | -0.0643
58 | GCCTTATA | -0.0929
59 | GGCGCACA | 0.00969
60 | CCCTGTGA | -0.161
61 | TAAGCTTA | 0.378
62 | ATACACCA | 0.12
63 | CCATGCAG | -0.0439
64 | GGAAAAGA | -0.191
65 | CTTATTTC | 0.304
66 | GGTTGGTA | 0.101
67 | CTTTATAA | 0.101
68 | ATTTCGAC | -0.0837
69 | CATTACAG | 0.0228
70 | GCCATAAA | 0.125
71 | AGATCACA | -0.0498
72 | TGATTAAA | 0.123
73 | CATATTAA | 0.272
74 | GACTAAAA | 0.114
75 | CGGAACAA | 0.29

Row | Sequence | PBM E-score
76 | TCATATAA | -0.00059
77 | AACCCCAA | 0.113
78 | CCGGTCCG | -0.104
79 | ATTGCCTG | 0.0283
80 | GAAAGTAC | -0.0278
81 | AATGCATA | 0.0741
82 | CTAAAATA | 0.0866
83 | AAGTGTTA | 0.0352
84 | TATAAGAA | 0.0437
85 | GGCGTCCC | -0.213
86 | CAAGCACG | 0.152
87 | AGTTAAAA | 0.14
88 | AATCCGGG | -0.0636
89 | CTGCTGAC | 0.275
90 | ATGACGAA | 0.145
91 | TCGCGAGA | 0.165
92 | CACAAATC | 0.126
93 | CCGCAGAA | 0.179
94 | CCCACACA | 0.00769
95 | AAAATAAT | 0.314
96 | CGAGGCGA | 0.0962
97 | CATCTGGA | -0.165
98 | AATTAGAT | 0.252
99 | ATTAATTG | 0.313
100 | ACACGAAA | 0.257

Row | Sequence | PBM E-score
101 | ACACAGCC | 0.0823
102 | ACACGCGG | 0.0311
103 | AATAATCA | 0.218
104 | AAAAGCGC | 0.0216
105 | TCAGCTGA | 0.31
106 | AATCTAGC | 0.08
107 | GCGATCGC | 0.241
108 | CATAGCGG | -0.142
109 | ACAGACAA | 0.29
110 | AGCGGCTC | -0.0559
111 | AGCCAACT | -0.117
112 | CGCATTCC | -0.216
113 | ATAACAAG | 0.205
114 | AATCGATC | 0.215
115 | CCGTATTC | -0.0178
116 | GCAGCGGA | -0.0753
117 | GCTGATAA | 0.161
118 | GGACAAAA | 0.0884
119 | ATGGTCGC | -0.127
120 | ATATACTA | 0.259
121 | ATTAATCA | 0.436
122 | AATAGCGA | 0.214
123 | AGCTCCAG | -0.181
124 | CGGCTCCA | -0.0781
125 | AATATTTC | 0.264

Row | Sequence | PBM E-score
126 | CTAAGCAC | 0.294
127 | CGTTGGAC | -0.137
128 | GGCCGTTA | 0.0668
129 | GTTTATGA | 0.142
130 | CCGGAACA | 0.108
131 | AAGCGCCT | -0.165
132 | AATCGGAG | 0.0523
133 | CGACCTAC | -0.126
134 | CGTGCCAC | -0.091
135 | AAATATAC | -0.0915
136 | CGAGGCAG | 0.0833
137 | CCGTCGAC | -0.0671
138 | GTGATTAA | 0.228
139 | GGCCAATA | 0.0295
140 | AATATTCT | 0.126
141 | GTGACAAA | 0.229
142 | ACAGACAC | 0.122
143 | GGCTGTAC | -0.0764
144 | CCCTACAA | -0.14
145 | CACCCGCC | 0.0605
146 | AGATCAAT | -0.021
147 | ACAAAGTG | 0.0733
148 | ATGGTCTC | 0.102
149 | TACGCTGA | 0.275
150 | ACTTGTGG | -0.0436

Row | Sequence | PBM E-score
151 | ACCAAAAA | 0.278
152 | ACTTAATA | 0.186
153 | ACGCTCCA | 0.0354
154 | CGTAATCA | 0.336
155 | CGTCAGGC | -0.125
156 | AGCGCTAA | 0.212
157 | CCGCGCGG | 0.417
158 | GTGCGCGA | -0.0729
159 | AGATGGAG | -0.0255
160 | ACAAACAG | 0.0175
161 | CTTATATC | 0.0947
162 | AATTAGGG | -0.172
163 | ACTAACTA | 0.00503
164 | ATGATTGA | 0.0737
165 | AACCAAGC | 0.03
166 | GGCGGCTA | 0.0654
167 | GATATATA | 0.333
168 | GACAAGAA | 0.0396
169 | GTTAGTCA | 0.266
170 | AATTTTGT | 0.143
171 | AATTTTTC | 0.145
172 | TATCGCAA | 0.22
173 | CTAACGAA | 0.153
